A short description of test [1]: qHTS assay for small molecule agonists of the p53 signaling pathway (AID 651631; calls by dose curve; further: nearly all actives have a fitted effect of over 15% in size; further: potency means the concentration at half of the fitted maximal effect). Put shortly: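 HCT-116 p53RE-bla reporter line, 16 h compound treatment at 37 °C, then fluorescence after 2 h with B/G FRET substrate.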
On the technique in general: Quantitative high-throughput screening tests each substance at several concentrations.

The nature of test [2]: qHTS assay for small molecules that induce genotoxicity in human embryonic kidney cells expressing luciferase-tagged ATAD5 (AID 651632). Further: nearly all actives have a fitted effect of over 15% in size. Put shortly:
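Reporter cells (HEK293T) express luciferase-tagged ATAD5, a protein that accumulates after DNA damage. Treat 16 hr at 37C/5% CO2, add Amplite, wait 30 min at RT, and read luminescence.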

A short description of test [3]: qHTS assay for small molecule agonists of the p53 signaling pathway - cell viability (AID 651633; calls by dose curve;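 further: p53RE-bla HCT reporter cells with a stable beta-lactamase p53 reporter; series mostly up to about 83 µM; nearly all actives have a fitted effect of over 30% in size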). Put shortly: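 Viability counter-read: CellTiter-Glo luminescence (30 min, room temperature) in the same p53RE-bla plates. These plates had been exposed to compounds for 16 h at 37 C.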
Test [4] is described as follows: qHTS assay for small molecules that induce genotoxicity in human embryonic kidney cells expressing luciferase-tagged ATAD5 - cell viability (AID 651634; calls by dose curve; further: nearly all actives have a fitted effect of over 25% in size). Put shortly:
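Seeding of 2,000 HEK293T ATAD5-luciferase cells per well preceded pin-tool compound transfer. Plates sat 15.5 hr at 37C under 5% CO2, then fluorescence was read after 30 min with CellTiter-Fluor.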

A short description of test [5]: qHTS assay for small molecule disruptors of the mitochondrial membrane potential - cell viability (AID 720634; calls by dose curve;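 further: human HepG2 liver cancer cells; series mostly up to about 83 µM; nearly all actives have a fitted effect of over 20% in size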). A digest of the protocol:
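Measuring cytotoxicity alongside mitochondrial potential, the screen quantified ATP by luminescence in HepG2 cells after 1 hr compound incubation and a 30 min room-temperature CellTiter-Glo step.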

Test [6] is described as follows: qHTS assay for small molecule disruptors of the mitochondrial membrane potential (AID 720635). A digest of the protocol: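 Mitochondrial membrane potential tracked with Mito-MPS dye, red aggregates (ex 540/em 590 nm) against green monomers (ex 490/em 535 nm). Compound treatment 1 hr at 37C, dye 30 min in HepG2.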
Test [7] can be described thus: qHTS assay to test for compound auto fluorescence at 535 nm (green) in HepG2 cells (AID 720675).
A short description of test [8]: qHTS assay to test for compound auto fluorescence at 460 nm (blue) in HEK293 cells (AID 720678). Put shortly:
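Cells were seeded and left to adhere for 4-5 hr at 37C. Compounds were then pin-transferred. After an overnight incubation at 37C under 5% CO2, intrinsic fluorescence at 405/460 nm was measured and referenced to triamterene.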

A short description of test [9]: qHTS assay to test for compound auto fluorescence at 590 nm (red) in HEK293 cells (AID 720679). A digest of the protocol: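 Each well held 2,000 HEK293 cells in medium containing 10% dialyzed FBS. Following 4-5 hr attachment at 37C, 23 nL test compound or DMSO was added; plates sat overnight, and red fluorescence (540/590nm) was recorded.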
Test [10] is described as follows: qHTS assay to test for compound auto fluorescence at 590 nm (red) in HepG2 cells (AID 720674). Put shortly:
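1 hr compound incubation on HepG2 cells, 37 C, 5% CO2; plate read ex 540 nm / em 590 nm; intensities reported as Rose Bengal sodium equivalents.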

Molecules are shown by their SMILES. Inconclusive results are not listed. Activity calls are given as the source filed them. Unless noted, the call rests on the fitted dose curve; in most records, active means well fitted curve in the direction sought with a large enough effect in the repeat runs; inconclusive means weak or mixed curves; inactive means no such curve, though single readings can be large; an effect the other way counts as inactive or inconclusive.

Take `O=C(O)c1cc(O)c2c(c1)[C@H]([C@H]1c3cc(C(=O)O)cc(O)c3C(=O)c3c(O[C@@H]4O[C@H](CO)[C@@H](O)[C@H](O)[C@H]4O)cccc31)c1cccc(O[C@@H]3O[C@H](CO)[C@@H](O)[C@H](O)[C@H]3O)c1C2=O`: the Potency entry in test [1], in test [2], in test [3], in [4], in [5] and in [6] was “inactive” in each case. The Potency entry in [7] and in test [8] was “inactive” each time. In addition, the molecule was called inactive in [9].

Turning to `CC(C)COC(=O)OCN1C(=O)CN(CCN2CC(=O)N(COC(=O)OCC(C)C)C(=O)C2)CC1=O`, the Potency in [1] is 3.76 µM (active). The Potency result in [2], in test [3], in test [4], in test [6], in test [7] and in test [8] was “inactive” in each case. In addition, the molecule was called inactive in test [10] and in test [9].

Turning to `COC(=O)[C@H]1[C@H]2C[C@H]3c4[nH]c5ccccc5c4CCN3C[C@H]2CC[C@@H]1O`, the Potency result in test [1], in [2], in test [3], in [4], in [5] and in test [6] was “inactive” each time. For the same molecule, the Potency entry in test [7] and in test [8] was “inactive” in each case. In addition, in test [9], the result was inactive.

In the case of `O=c1[nH]c(=O)n([C@H]2C[C@H](O)[C@@H](CO)O2)cc1/C=C/Br`, the Potency result in test [1], in [2], in test [3], in [4], in test [6] and in test [7] was “inactive” in each case. In test [8], the Potency entry was “inactive”. The call in test [10] and in test [9] was inactive.

On to `Nc1cc(Cl)c(NC2=NCCN2)c(Cl)c1`, for which the Potency entry in test [1], in test [2], in test [3], in test [4], in test [5] and in test [6] was “inactive” each time. Besides, the Potency result in test [7] and in test [8] was “inactive” in each case. Besides, in test [9], the outcome was inactive.

As for `O=C(Cn1cnnn1)N[C@@H]1C(=O)N2C(C(=O)O)=C(CSc3nncs3)CS[C@H]12`, the Potency result in [1], in test [2], in [3], in test [4], in test [6] and in test [7] was “inactive” in each case. Further, the Potency entry in [8] is “inactive”. For the same molecule, the result in test [10] and in test [9] was inactive.

With `C[S+](CC[C@H](N)C(=O)O)C[C@H]1O[C@@H](n2cnc3c(N)ncnc32)[C@H](O)[C@@H]1O` (some centres undefined), the Potency result in test [1], in test [2], in [3], in test [4], in test [5] and in [7] was “inactive” each time. Also, the Potency result in [8] was “inactive”. Also, the molecule was called inactive in test [10] and in test [9].

Consider `NCCCC[C@H](NC(=O)[C@@H]1CCCN1C(=O)[C@@H]1CSSC[C@H](N)C(=O)N[C@@H](Cc2ccc(O)cc2)C(=O)N[C@@H](Cc2ccccc2)C(=O)N[C@@H](CCC(N)=O)C(=O)N[C@@H](CC(N)=O)C(=O)N1)C(=O)NCC(N)=O`, for which the Potency entry in test [1], in [2], in test [3], in test [4], in test [5] and in [6] was “inactive” in each case. Moreover, the Potency entry in [7] and in [8] was “inactive” throughout. Besides, the outcome in [9] was inactive.

As for `CC(=O)NC[C@H]1CN(c2ccc(N3CCOCC3)c(F)c2)C(=O)O1`, the Potency entry in test [1], in test [2], in [4], in [5], in test [6] and in test [7] was “inactive” each time. In addition, in test [8], the Potency entry was “inactive”. For the same molecule, the outcome in [10] and in [9] was inactive.

With `CN1[C@@H](CC(=O)c2ccccc2)CCC[C@H]1C[C@H](O)c1ccccc1`, the Potency entry in test [1], in test [2], in test [4] and in test [5] was “inactive” in each case. Besides, the call in [10] and in test [9] was inactive.

Regarding `C[N+]1(CCCCC[N+]2(C)CCCC2)CCCC1`, the Potency entry in [1], in test [2], in test [4], in test [5], in [6] and in test [8] was “inactive” each time. The call in test [10] and in test [9] was inactive.

Regarding `CC(C)CCC[C@@H](C)[C@H]1CC[C@H]2[C@@H]3CC=C4C[C@@H](O)CC[C@]4(C)[C@H]3CC[C@]12C`, the Potency entry in test [1], in test [2], in [4], in [5], in test [6] and in test [7] was “inactive” in each case. In test [8], the Potency entry is “inactive”. Moreover, the call in test [10] and in test [9] was inactive.

`O=C1OC(=O)c2cc(-c3ccc4c(c3)C(=O)OC4=O)ccc21`: the Potency entry in test [1], in test [2], in test [4], in test [5] and in test [8] was “inactive” in each case. Further, the call in test [10] and in [9] was inactive.

Regarding `O=C1C2CC3CC1CC(O)(C3)C2`, the Potency entry in test [1], in test [2], in [3], in [4], in [6] and in test [7] was “inactive” throughout. Moreover, the Potency entry in test [8] was “inactive”. The molecule was called inactive in test [9].

On to `O=P(O)(O)C(O)(Cn1ccnc1)P(=O)(O)O`, for which the Potency entry in [1], in [2], in [4], in test [5], in test [6] and in test [7] was “inactive” in each case. The Potency entry in test [8] is “inactive”. Also, the molecule was called inactive in test [10] and in test [9].

As for `CC12CCC(C[N+](C)(CCC[N+](C)(C)C)C1)C2(C)C` (centres undefined), the Potency result in test [1], in [2], in test [4], in test [5], in [6] and in test [7] was “inactive” throughout. The Potency result in test [8] was “inactive”. In addition, the call in test [10] and in [9] was inactive.

As to `CCOc1cc(CC(=O)N[C@@H](CC(C)C)c2ccccc2N2CCCCC2)ccc1C(=O)O`, the Potency entry in test [1], in test [2], in [4], in test [6], in test [7] and in test [8] was “inactive” in each case. For the same molecule, the outcome in test [10] and in test [9] was inactive.

As to `Cc1ccc(C(C)(C)c2ccc(C)cc2)cc1`, the Potency entry in test [1], in test [2], in test [3], in [4], in [6] and in test [8] was “inactive” each time. In addition, the result in test [10] and in test [9] was inactive.

`CC[C@H]1OC(=O)C[C@@H](O)[C@H](C)[C@@H](O[C@@H]2O[C@H](C)[C@@H](O[C@H]3C[C@@](C)(O)[C@@H](O)[C@H](C)O3)[C@H](N(C)C)[C@H]2O)[C@@H](CC=O)C[C@@H](C)C(=O)/C=C/C(C)=C/[C@@H]1CO[C@@H]1O[C@H](C)[C@@H](O)[C@@H](OC)[C@H]1OC`: the Potency entry in [1], in test [2], in test [4], in test [5], in test [6] and in test [7] was “inactive” in each case. For the same molecule, the call in test [10] and in test [9] was inactive.

With `c1ccc2c(c1)OCC(CN1CCCCC1)O2` (centres undefined), the Potency entry in test [1], in test [2], in test [4], in test [5], in test [6] and in test [7] was “inactive” throughout. In addition, in [8], the Potency entry was “inactive”. In addition, the outcome in test [10] and in test [9] was inactive.

As to `C=CC[N@@+]12CC[C@@]34c5ccccc5N5/C=C6/[C@H]7C[C@H]8[C@@]9(CC[N@@+]8(CC=C)C/C7=C/CO)c7ccccc7N(/C=C(/[C@@H](C[C@@H]31)/C(=C\CO)C2)[C@H]54)[C@@H]69`, the Potency result in [1], in test [2], in test [4], in [5], in [6] and in [7] was “inactive” throughout. Also, the Potency entry in [8] was “inactive”. For the same molecule, the molecule was called inactive in [10] and in test [9].

The values are drawn from PubChem BioAssay (Tox21).
